Screens: PubChem BioAssay, Sanford-Burnham Center for Chemical Genomics
CYP2C9 inhib = inhibitors of human CYP2C9 | P11712 | hit rate 20% among 96,000 | CYP2C9 Supersomes, luciferin-H conversion, luminescence | inhibition, % at 5 µM;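 active means blocking of liver enzyme CYP2C9 beyond about 50% at 5 µM, limit read from the data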
CYP2C19 inhib = blocks human cytochrome P450 2C19 | CYP2C19 Supersomes, luciferin-H EGE luminescence, 30 min | inhibition, % at 5 µM | hit rate 21% among 96,000 | AID 778;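 active means CYP2C19 inhibition above a set limit at 5 µM in the primary screen, cut at about 50% in these data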;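 further: plate controls were negative control wells for no effect and 2.5 mM tranylcypromine positive control for full effect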
CYP2C19 activ = increases human CYP2C19 enzyme activity; activation factor at 5 µM; 96,000 tested, under 10 active; recombinant CYP2C19, luciferin-H EGE luminescence; stronger effect = higher value; 0 = fully inhibited enzyme, 1 = untreated enzyme;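 active means activation factor of at least 2 at 5 µM in the primary screen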;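 further: 0 = wells with 2.5 mM tranylcypromine and 1 = vehicle-only wells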
Pyk2 oligo antag = antagonists of human Pyk2 oligomerization | hit rate 0.83% among 99,000 | Q293 cells, Pyk2 FERM NanoBiT luminescence; stronger effect = lower value | Q14289 | AID 1347419 | z-score (the deposit names both 25 µM and 10 µM);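 active means Z-score of -3 or lower, scaled per plate to the spread of control and sample wells; inactive means z-score above -3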;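 further: negative z-score means lost luminescence so less FERM oligomerization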
Target sequence (Q14289 whole entry, looked up): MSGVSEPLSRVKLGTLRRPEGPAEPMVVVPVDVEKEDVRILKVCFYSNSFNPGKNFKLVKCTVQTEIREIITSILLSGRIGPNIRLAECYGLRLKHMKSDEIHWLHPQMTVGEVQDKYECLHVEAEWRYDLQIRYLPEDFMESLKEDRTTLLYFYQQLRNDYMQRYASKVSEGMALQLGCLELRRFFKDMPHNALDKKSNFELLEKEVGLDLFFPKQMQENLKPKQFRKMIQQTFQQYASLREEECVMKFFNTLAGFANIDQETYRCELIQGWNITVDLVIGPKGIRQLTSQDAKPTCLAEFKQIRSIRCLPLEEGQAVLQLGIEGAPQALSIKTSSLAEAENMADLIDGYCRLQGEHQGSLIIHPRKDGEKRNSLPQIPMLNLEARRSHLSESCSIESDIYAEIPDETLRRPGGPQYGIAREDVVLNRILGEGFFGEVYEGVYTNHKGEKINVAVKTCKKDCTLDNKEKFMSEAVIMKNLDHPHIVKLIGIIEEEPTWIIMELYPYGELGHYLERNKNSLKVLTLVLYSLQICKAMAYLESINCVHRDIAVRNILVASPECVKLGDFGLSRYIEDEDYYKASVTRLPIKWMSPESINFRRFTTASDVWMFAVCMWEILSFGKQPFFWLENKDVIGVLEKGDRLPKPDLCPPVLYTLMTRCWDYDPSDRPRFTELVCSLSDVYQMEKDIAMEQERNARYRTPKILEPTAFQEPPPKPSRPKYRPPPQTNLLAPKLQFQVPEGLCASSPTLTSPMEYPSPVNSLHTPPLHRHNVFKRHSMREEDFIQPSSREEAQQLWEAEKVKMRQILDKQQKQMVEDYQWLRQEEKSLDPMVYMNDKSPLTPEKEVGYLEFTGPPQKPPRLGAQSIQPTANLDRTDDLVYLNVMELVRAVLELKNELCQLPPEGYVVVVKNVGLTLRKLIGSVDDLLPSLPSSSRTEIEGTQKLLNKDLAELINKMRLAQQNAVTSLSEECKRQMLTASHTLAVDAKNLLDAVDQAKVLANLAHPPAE
CYP2C9 act = CYP2C9 (human) activation | P11712 | recombinant CYP2C9, luciferin-H conversion, luminescence; stronger effect = higher value; factor 1 = untreated enzyme, 0 = blocked | activation factor at 5 µM | hit rate 1.4% among 96,000;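 active means activation factor of 2 or more for CYP2C9 at a 5 µM dose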;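 further: 0 = sulfaphenazole-blocked wells and 1 = vehicle-only wells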
An asterisk follows results filed as active; · = no result shown. The list is not random: actives were taken first. Their share in the collection is about 28%.

SMILES | CYP2C9 inhib | CYP2C19 inhib | CYP2C19 activ | Pyk2 oligo antag | CYP2C9 act
Oc1ccc(C(=S)N2CCCCC2)cc1Cl | -102 | 85* | 0.2 | 1.6 | 2*
NC(=O)Cn1c2[n+](c3ccccc31)CC(O)CS2 (stereo not drawn) | -13 | -19 | 1.2 | 0.08 | 1.1
CC(C)(C)c1cc(-c2ccco2)c(C#N)c(SCC#N)n1 | 95* | 40 | 0.6 | -2.8 | 0.1
COc1ccc2nc(NC(=O)C3COc4ccccc4O3)sc2c1 (stereo not drawn) | 45 | 57* | 0.4 | · | 0.5
CCOC(=O)c1c(C(F)(F)C(F)(F)C(F)(F)C(F)(F)F)n[nH]c1C | 92* | 95* | 0.1 | -2 | 0.1
COc1ccc(OC)c(N(CC(=O)Nc2ccccc2C(=O)NCc2ccco2)S(C)(=O)=O)c1 | 91* | 90* | 0.1 | -1.2 | 0.1
CCN(CCNC(=O)C1CCCN(Cc2nc(-c3ccc(OC)cc3)oc2C)C1)c1ccccc1 (stereo not drawn) | 61* | 55* | 0.4 | -0.22 | 0.4
CCC(=O)N1CCc2cc(S(=O)(=O)NC(Cc3ccccc3)C(=O)NC3CCCCC3C)ccc21 (stereo not drawn) | 50 | 40 | 0.6 | 0.2 | 0.5
Cc1ccc(C)c(-c2cc(C(=O)NCc3cccs3)c3ccccc3n2)c1 | 52* | 29 | 0.7 | -1.1 | 0.5
COc1cc(SC)ccc1C(=O)N1CCCCCC1 | · | · | · | 1.1 | ·
Nc1nnc(SCc2ccc(F)cc2)n1-c1ccccc1 | · | · | · | -1.1 | ·
Cc1ccc(NC(=O)c2cccc3c2-c2ccccc2C3=O)cc1C | 68* | 84* | 0.2 | -0.92 | 0.3
CCOC(=O)c1ccccc1NC(=O)CSc1ncc(C(=O)OCC)c(N)n1 | 88* | 40 | 0.6 | -1.4 | 0.1
Cc1ccc(-c2cc(NC(=O)CCl)n(-c3ccccc3)n2)cc1 | 75* | 96* | 0 | -0.48 | 0.3
CCSc1nc2c(c(=O)[nH]1)C(c1cccnc1)C(C(=O)OC)=C(C)N2 (stereo not drawn) | 46 | 38 | 0.6 | 0.56 | 0.5
COCCNC(=O)CN(c1cc(Cl)ccc1OC)S(C)(=O)=O | 10 | 7 | 0.9 | 0.51 | 0.9
C=CCn1c(SCC(=O)Nc2sccc2C#N)nc2sc(C)c(C)c2c1=O | 30 | -7 | 1.1 | 0.53 | 0.7
CC(C)CCNC(=O)c1nnc(Cc2ccc(Cl)cc2)o1 | -89 | 12 | 0.9 | · | 1.9
CC(=O)CSc1nc2ccc(Nc3nc(N4CCOCC4)nc(N4CCOCC4)n3)cc2s1 | 55* | 75* | 0.3 | -0.77 | 0.5
CCOC(=O)c1sc2ncn(C(CC)C(=O)OC)c(=O)c2c1C (stereo not drawn) | 96* | 70* | 0.3 | -0.79 | 0
O=C1C2C3C=CC(O3)C2C(=O)N1CC(O)c1ccccc1 (stereo not drawn) | -7 | 8 | 0.9 | -0.18 | 1.1
Cc1cccc(-n2nnc(C(=O)NC3CCCc4ccccc43)c2N)c1 (stereo not drawn) | -65 | 15 | 0.8 | -0.56 | 1.6
CCC(=O)Nc1cccc(-c2cn3ccsc3n2)c1 | -52 | -1 | 1 | -0.29 | 1.5
CCOC(=O)CSc1nnnn1-c1cccc2ccccc12 | · | · | · | 0.19 | ·
O=c1cc(CN2CCC3(CC2)OCCO3)c2c(ccc3ccccc32)o1 | 26 | 78* | 0.2 | -1.8 | 0.7
SMILES | CYP2C9 inhib | CYP2C19 inhib | CYP2C19 activ | Pyk2 oligo antag | CYP2C9 act
O=S(=O)(NC1CCCC1)c1cccc(-c2nnc(-c3ccccc3)o2)c1 | 87* | 34 | 0.7 | -0.78 | 0.1
O=C(NCc1cccs1)N[C@@H](Cc1ccccc1)C(=O)O | 6 | 8 | 0.9 | -0.36 | 0.9
Cc1ccccc1N1C(=O)C(Oc2ccc(Cl)cc2)C1CNC(C)(C)C (stereo not drawn) | · | · | · | -1.1 | ·
CCOC(=O)c1ccc(NC2c3ccccc3C(=O)N2c2cccnc2)cc1 (stereo not drawn) | 75* | 88* | 0.1 | · | 0.2
COc1ccc(CNC(=O)C2CC(c3ccccc3[N+](=O)[O-])=NO2)cc1 (stereo not drawn) | -6 | 50* | 0.5 | · | 1.1
CC(C)[C@H](NC(=O)CCn1nnc2ccccc2c1=O)C(=O)O | -6 | -2 | 1 | -0.89 | 1.1
COC(=O)CN(c1cccc(F)c1)S(C)(=O)=O | 8 | 0 | 1 | 0.32 | 0.9
COc1ccc(C(=S)N2CCN(C)CC2)cc1Br | -247 | 51* | 0.5 | 1.4 | 3.5*
Cn1c(=O)n(C)c2cc(NS(C)(=O)=O)ccc21 | 10 | 4 | 1 | 0.58 | 0.9
Cc1cccc(C)c1NC(=O)c1cc(S(=O)(=O)N2CCOCC2)ccc1F | · | · | · | -0.06 | ·
CCCn1nc(NC(=O)c2cccs2)c2cc3ccccc3nc21 | 48 | 26 | 0.7 | 0.01 | 0.5
COc1ccc(C(=O)NC(Nc2ccc(C)cc2)C(Cl)(Cl)Cl)cc1 (stereo not drawn) | · | · | · | -1.7 | ·
COc1ccc(-c2nc3cnccn3c2Nc2ccc(C)cc2)cc1 | 80* | 75* | 0.2 | · | 0.2
Cc1ccc(CC2CC(=O)N(c3cc(C)on3)C2=O)cc1 (stereo not drawn) | 34 | 54* | 0.5 | · | 0.7
CN(C(=O)COc1ccccc1C(=O)NCCc1ccccc1)c1ccccc1 | · | · | · | 0.11 | ·
CN1CCN(c2ncccc2S(=O)(=O)N2CCCCC2)CC1 | · | · | · | 0.51 | ·
Cc1ccc(-c2nc(CSCC(=O)NCCCN3CCOCC3)c(C)o2)cc1 | 11 | 11 | 0.9 | 0.14 | 0.9
CCOC(=O)C1CCCN(C(=O)Nc2cccc(Cl)c2)C1 (stereo not drawn) | 40 | 60* | 0.4 | 0.39 | 0.6
CCOC(=O)c1c(-c2ccc(C)o2)csc1NC(=O)CSc1ncn[nH]1 | 85* | 61* | 0.4 | 0.29 | 0.1
CCOC(=O)c1oc2ccccc2c1CSc1nnnn1-c1ccc(C)cc1 | · | · | · | -1.2 | ·
CCc1cc(/C(Cc2ccc3ccccc3n2)=N\O)c(O)cc1O | 73* | 90* | 0.1 | -0.53 | 0.3
O=C(Nc1ccc(F)cc1)N1CCN(C/C=C/c2ccccc2)CC1 | 51* | 42 | 0.6 | -1.3 | 0.5
Cn1cc(CC(=O)NCCCN2CCCC2=O)c2ccccc21 | -138 | 16 | 0.8 | · | 2.4*
Cc1nnc(SCC(=O)NCc2ccco2)n1-c1ccccc1 | -14 | -16 | 1.2 | 2.5 | 1.1
CCN(CC)S(=O)(=O)c1ccc(N(C)Cc2cccnc2)nc1 | 68* | 81* | 0.2 | 0.19 | 0.3
COc1cccc(C2c3c(oc4ccc(Cl)cc4c3=O)C(=O)N2c2cc(C)on2)c1OC (stereo not drawn) | 29 | 26 | 0.7 | -1.2 | 0.7
Cc1cc(NS(=O)(=O)c2ccc(NC(=O)c3ccoc3C)cc2)nc(C)n1 | 24 | 5 | 0.9 | 0.06 | 0.8
N#Cc1ccc(NC(=O)Nc2ccc(Cl)cc2)cc1 | 7 | 16 | 0.8 | -1.5 | 0.9
